Read-out in test [1]: TIMP metallopeptidase inhibitor 1 (TIMP1), TIMP1 (gene 7076)
The test can be described thus: BSK_hDFCGF_TIMP1: BioMAP Diversity Plus: hDFCGF Assay for TIMP metallopeptidase inhibitor 1 (TIMP1) Biomarker Activity (AID 2283062). The conditions noted are these: primary human foreskin fibroblasts; actives raise or lower the signal. The essentials: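 Bidirectional curve fitting against DMSO baseline yielded this endpoint, based on ELISA detection of TIMP-1 in primary human foreskin fibroblasts exposed to compound for 24 h.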

Read-out in test [2]: Monokine induced gamma interferon (MIG), CXCL9 (gene 4283)
In words: BSK_hDFCGF_MIG: BioMAP Diversity Plus: hDFCGF Assay for Monokine induced gamma interferon (MIG) Biomarker Activity (AID 2283063). The settings on record: primary human foreskin fibroblasts; actives raise or lower the signal. A digest of the protocol:
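Endpoint derived by bidirectional fitting relative to DMSO; MIG quantified via ELISA in primary human foreskin fibroblasts harvested 24 h after dosing.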

Read-out in test [3]: Matrix Metallopeptidase 1 (MMP1), MMP1 (gene 4312)
In words: BSK_hDFCGF_MMP1: BioMAP Diversity Plus: hDFCGF Assay for Matrix Metallopeptidase 1 (MMP1) Biomarker Activity (AID 2283064). The settings on record: primary human foreskin fibroblasts; actives raise or lower the signal. A digest of the protocol: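 Primary human foreskin fibroblasts exposed to chemicals for 24 h; MMP1 measured by ELISA. Cytotoxicity tracked by SRB staining in parallel cultures; bidirectional fit relative to DMSO.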

Read-out in test [4]: Plasminogen activator inhibitor-1 (PAI1), SERPINE1 (gene 5054)
The test can be described thus: BSK_hDFCGF_PAI1: BioMAP Diversity Plus: hDFCGF Assay for Plasminogen activator inhibitor-1 (PAI1) Biomarker Activity (AID 2283066). The conditions noted are these: primary human foreskin fibroblasts; actives raise or lower the signal. A digest of the protocol:
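PAI-1 levels, determined by ELISA, served as the endpoint in human foreskin fibroblast cultures exposed to compound for 24 h, with DMSO as baseline.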

Read-out in test [5]: Intercellular Adhesion Molecule 1 (ICAM1), ICAM1 (gene 3383)
In words: BSK_KF3CT_ICAM1: BioMAP Diversity Plus: KF3CT Assay for Intercellular Adhesion Molecule 1 (ICAM1) Biomarker Activity (AID 2283067). The settings on record: primary human keratinocytes with fibroblasts; actives raise or lower the signal. The essentials: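 Bidirectional curve fitting against a DMSO baseline was applied to ICAM-1 ELISA signal from primary human skin co-cultures harvested 24 h after treatment, with SRB staining of parallel wells for overt cytotoxicity.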

Read-out in test [6]: Interferon-gamma inducible Protein 10 (IP10), CXCL10 (gene 3627)
In words: BSK_KF3CT_IP10: BioMAP Diversity Plus: KF3CT Assay for Interferon-gamma inducible Protein 10 (IP10) Biomarker Activity (AID 2283068). The conditions noted are these: primary human keratinocytes with fibroblasts; actives raise or lower the signal. A digest of the protocol:
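ELISA read-out of IP-10 after 24 h chemical dosing of human skin primary co-culture (keratinocytes, foreskin fibroblasts). Gain or loss of signal relative to DMSO, bidirectional curve fit.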

A short description of test [7]: BSK_KF3CT_SRB: Viability Assessment in the BioMAP Diversity Plus: KF3CT Assay (AID 2283069).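 Further: total protein by sulforhodamine B staining as a cytotoxicity measure; read 24 h after compound addition; fitted for both signal gain and loss against DMSO baseline.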 The conditions noted are these: primary human keratinocytes with fibroblasts. A digest of the protocol: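 Human keratinocyte and foreskin fibroblast co-culture exposed to chemical for 24 h. Total protein measured in parallel cultures by 0.1% sulforhodamine B staining after 10% TCA fixation, read at 560 nm; bidirectional fit relative to DMSO.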

Read-out in test [8]: Interleukin-1 alpha (IL1a), IL1A (gene 3552)
In words: BSK_KF3CT_IL1a: BioMAP Diversity Plus: KF3CT Assay for Interleukin-1 alpha (IL1a) Biomarker Activity (AID 2283070). The conditions noted are these: primary human keratinocytes with fibroblasts; actives raise or lower the signal. The essentials: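 Primary human keratinocyte plus foreskin fibroblast co-culture, dosed and measured at 24 h in 96-well plates. IL-1a level quantified by ELISA; bidirectional fit relative to DMSO.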

Read-out in test [9]: TIMP metallopeptidase inhibitor 2 (TIMP2), TIMP2 (gene 7077)
In words: BSK_KF3CT_TIMP2: BioMAP Diversity Plus: KF3CT Assay for TIMP metallopeptidase inhibitor 2 (TIMP2) Biomarker Activity (AID 2283071). The conditions noted are these: primary human keratinocytes with fibroblasts; actives raise or lower the signal. The essentials: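 Keratinocyte–fibroblast co-culture, 24 h exposure; TIMP-2 ELISA, DMSO-normalised bidirectional fit. Parallel SRB (0.1%, TCA-fixed, 560 nm) total-protein staining gauges cytotoxicity.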

Read-out in test [10]: C-C motif chemokine 2 (Homo sapiens) (UniProt P13500)
In words: BSK_KF3CT_MCP1: BioMAP Diversity Plus: KF3CT Assay for Monocyte Chemoattractant Protein 1 (MCP1/CCL2) Biomarker Activity (AID 2283073). The conditions noted are these: primary human keratinocytes with fibroblasts; actives raise or lower the signal. A digest of the protocol:
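Biomarker MCP-1 is measured by ELISA in primary human keratinocytes co-cultured with foreskin fibroblasts, 24 h after chemical treatment; DMSO serves as the negative control and activity baseline.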

Read-out in test [11]: Matrix Metallopeptidase 9 (MMP9), MMP9 (gene 4318)
The test can be described thus: BSK_KF3CT_MMP9: BioMAP Diversity Plus: KF3CT Assay for Matrix Metallopeptidase 9 (MMP9) Biomarker Activity (AID 2283074). The conditions noted are these: primary human keratinocytes with fibroblasts; actives raise or lower the signal. The essentials: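 Human keratinocyte and foreskin fibroblast co-culture exposed to chemicals for 24 h; MMP9 biomarker measured by ELISA, bidirectional fitting relative to DMSO; cytotoxicity tracked by SRB total protein staining in parallel cultures.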

Read-out in test [12]: urokinase plasminogen activator (uPA), PLAU (gene 5328)
In words: BSK_KF3CT_uPA: BioMAP Diversity Plus: KF3CT Assay for urokinase plasminogen activator (uPA) Biomarker Activity (AID 2283075). The settings on record: primary human keratinocytes with fibroblasts; actives raise or lower the signal. The essentials: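 Primary human keratinocyte/foreskin fibroblast co-culture exposed to chemical; uPA measured by ELISA at 24 h. Bidirectional fit versus DMSO, with parallel SRB total-protein staining for cytotoxicity.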

Read-out in the next test: CD40, CD40 (gene 958)
In words: BSK_LPS_CD40: BioMAP Diversity Plus: LPS Assay for CD40 Biomarker Activity (AID 2283076). The conditions noted are these: primary human HUVEC with PBMC; actives raise or lower the signal. A digest of the protocol: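 Using a multiplexed primary human co-culture (umbilical vein endothelium plus PBMC), CD40 was read by ELISA 24 h after dosing, with cytotoxicity tracked by sulforhodamine B staining of parallel cultures and activity fitted bidirectionally versus DMSO.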

Read-out in test [13]: E-selectin (Homo sapiens) (UniProt P16581)
In words: BSK_LPS_Eselectin: BioMAP Diversity Plus: LPS Assay for Eselectin Biomarker Activity (AID 2283077). The conditions noted are these: primary human HUVEC with PBMC; actives raise or lower the signal. The essentials:
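Dose chemical onto LPS-driven HUVEC/PBMC co-culture; after 24 h, run ELISA for E-selectin; fit up- and down-going responses relative to DMSO control.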

Read-out in test [14]: Interleukin-8 (IL8), CXCL8 (gene 3576)
In words: BSK_LPS_IL8: BioMAP Diversity Plus: LPS Assay for Interleukin-8 (IL8) Biomarker Activity (AID 2283078). The conditions noted are these: primary human HUVEC with PBMC; actives raise or lower the signal. A digest of the protocol:
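In this LPS system, chemical-treated human umbilical vein endothelium/PBMC co-cultures were harvested at 24 h for IL-8 ELISA.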

Test [15] is described as follows: BSK_LPS_SRB: Viability Assessment in the BioMAP Diversity Plus: LPS Assay (AID 2283079).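 Further: total protein by sulforhodamine B absorbance as a cytotoxicity measure; measured one day after compound addition; fitted in both directions against DMSO so loss or gain of signal counts.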 The conditions noted are these: primary human HUVEC with PBMC. A digest of the protocol:
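Cytotoxicity endpoint in human endothelial–PBMC co-culture: 24 h exposure, then SRB (0.1%) staining, 560 nm read.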

Read-out in test [16]: Interleukin-1 alpha (IL1a), IL1A (gene 3552)
The test can be described thus: BSK_LPS_IL1a: BioMAP Diversity Plus: LPS Assay for Interleukin-1 alpha (IL1a) Biomarker Activity (AID 2283080). The conditions noted are these: primary human HUVEC with PBMC; actives raise or lower the signal. The essentials:
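Primary human HUVEC and PBMC co-culture stimulated with LPS is dosed and harvested at 24 h. Both increases and decreases in ELISA-measured IL-1a are scored relative to DMSO.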

Read-out in test [17]: Monocyte Chemoattractant Protein-1 (MCP1), CCL2 (gene 6347)
The test can be described thus: BSK_LPS_MCP1: BioMAP Diversity Plus: LPS Assay for Monocyte Chemoattractant Protein-1 (MCP1) Biomarker Activity (AID 2283081). The settings on record: primary human HUVEC with PBMC; actives raise or lower the signal. A digest of the protocol: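 Values derive from bidirectional fitting against DMSO of ELISA-measured MCP-1 in a human primary endothelial and mononuclear cell co-culture, 24 h after chemical addition under LPS activation.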

Read-out in test [18]: Transforming growth factor beta 1 (TGFb1), TGFB1 (gene 7040)
The test can be described thus: BSK_KF3CT_TGFb1: BioMAP Diversity Plus: KF3CT Assay for Transforming growth factor beta 1 (TGFb1) Biomarker Activity (AID 2283072). The conditions noted are these: primary human keratinocytes with fibroblasts; actives raise or lower the signal. A digest of the protocol:
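Signal changes in either direction, relative to DMSO, define activity here. TGF-b1 is read by ELISA from a human keratinocyte-fibroblast co-culture 24 h post-dose.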

For six molecules, outcome and AC50 results are on record in PubChem BioAssay (EPA / NIEHS).

The source made the active and inactive calls. How the source made its calls: active means hit-call score of the fitted dose curve at least 0.9, where 1 is the maximum; inactive means score below 0.9.

Sequence of E-selectin (Homo sapiens) (P16581 whole entry, looked up): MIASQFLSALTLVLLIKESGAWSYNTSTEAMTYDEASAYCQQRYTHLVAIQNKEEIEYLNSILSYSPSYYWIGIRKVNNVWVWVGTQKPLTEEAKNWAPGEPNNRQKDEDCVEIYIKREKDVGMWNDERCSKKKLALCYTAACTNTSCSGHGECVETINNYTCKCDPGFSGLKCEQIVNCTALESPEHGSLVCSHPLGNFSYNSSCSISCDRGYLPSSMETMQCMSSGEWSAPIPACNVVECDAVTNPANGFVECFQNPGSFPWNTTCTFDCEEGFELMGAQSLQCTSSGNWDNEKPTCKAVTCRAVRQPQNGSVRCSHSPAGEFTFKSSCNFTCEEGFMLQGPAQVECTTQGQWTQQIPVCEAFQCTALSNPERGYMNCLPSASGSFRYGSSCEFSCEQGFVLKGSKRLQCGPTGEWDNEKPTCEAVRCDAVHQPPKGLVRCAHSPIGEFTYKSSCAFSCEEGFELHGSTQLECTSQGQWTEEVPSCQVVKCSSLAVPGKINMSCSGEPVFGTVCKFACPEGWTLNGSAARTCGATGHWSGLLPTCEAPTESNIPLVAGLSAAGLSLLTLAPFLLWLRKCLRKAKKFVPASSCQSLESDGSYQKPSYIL

As to `c1ccc(Nc2ccccc2)cc1`, the outcome in [1], in [2], in test [3], in [4], in [5] and in test [6] was inactive. Besides, the result in test [7], in test [8], in [9], in test [10], in test [11] and in test [12] was inactive. Further, the outcome in the test with CD40, CD40 (gene 958) was “inactive”; in test [13], “inactive”; in test [14], “inactive”; in test [15], “inactive”; in test [16], “inactive”; in test [17] it was “inactive”.

For the molecule `CCCOC(=O)NCCCN(C)C`, the result in [1], in [2], in test [3], in test [4], in test [5] and in [6] was inactive. Besides, the result in test [7], in test [8], in [9], in [10], in [11] and in test [12] was inactive. Moreover, the outcome in the test with CD40, CD40 (gene 958) was “inactive”; in test [13], “inactive”; in [14] it was “inactive”; in [15], “inactive”; in test [16] it was “inactive”; in test [17], “inactive”.

As for `CCC(C)OC(=O)N1CCCCC1CCO` (stereo not given), the result in test [1], in [2], in [3], in [4], in test [5] and in test [6] was inactive. Moreover, the result in [7], in test [8], in [9], in [18], in test [10] and in test [11] was inactive. Also, the outcome in test [12] is “inactive”; with CD40, CD40 (gene 958), “inactive”; in test [13] it was “inactive”; in test [14] it was “inactive”; in test [15], “inactive”; in test [16], “inactive”. The outcome in [17] was inactive.

What is called AC50 is the midpoint of the concentration-response curve, whichever way the signal moves. As to `COC(=O)c1ccccc1C(=O)O`, the AC50 was 6.58 µM (active) in [1], 10.4 µM (active) in [6] and 0.726 µM (active) in [10]. Also, the outcome in test [2], in [3], in test [4], in [5], in test [7] and in test [8] was inactive. Besides, the outcome in test [9] is “inactive”; in test [11], “inactive”; in test [12], “inactive”; with CD40, CD40 (gene 958), “inactive”; in test [13], “inactive”; in test [14] it was “inactive”. Also, the result in test [15], in test [16] and in [17] was inactive.

In the case of `COC(=O)c1cccc(C)c1S(=O)(=O)NC(=O)Nc1nc(OCC(F)(F)F)nc(N(C)C)n1`, the outcome in [1], in test [2], in test [3], in [4], in test [5] and in test [6] was inactive. The result in [7], in [8], in test [9], in [10], in test [11] and in [12] was inactive. For the same molecule, the outcome in the test with CD40, CD40 (gene 958) was “inactive”; in test [13], “inactive”; in test [14], “inactive”; in [15], “inactive”; in [16] it was “inactive”; in test [17] it was “inactive”.

On to `CCCCC(CC)COC(=O)c1ccccc1C(=O)O` (stereo not given), for which the outcome in [1], in test [3], in [4], in test [5], in test [6] and in [7] was inactive. Also, the result in test [8], in test [9], in test [18], in test [10], in [11] and in test [12] was inactive. For the same molecule, the outcome with CD40, CD40 (gene 958) is “inactive”; in test [13], “inactive”; in test [14], “inactive”; in [15], “inactive”; in [16], “inactive”; in [17], “inactive”. Besides, the AC50 in [2] is 13.8 µM (active).
